Compounds without any hit were thinned out: in the full panel of roughly 83,000, 20% have a hit.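 Method: cells in 96-well plates; compound added at one concentration; 48 h incubation; percent growth measured; values under 10 scored active.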 A number with no mark means an inactive call. The source made the active and inactive calls.
What was measured:
Assay in all cases: NCI-60 one-dose screen, 48 h (100 = growth as untreated, 0 = no growth, -100 = all killed)
SK-MEL-2 melanoma = settings: 10 µM unless noted
EKVX NSCLC = settings: 10 µM unless noted
SN12C renal = settings: 10 µM unless noted
UO-31 renal = settings: 10 µM unless noted
TK-10 renal = settings: 10 µM unless noted
ACHN renal = settings: 10 µM unless noted
CAKI-1 renal = settings: 10 µM unless noted
A498 renal = settings: 10 µM unless noted
MOLT-4 leukemia = settings: 10 µM unless noted
SR leukemia = settings: 10 µM unless noted
RPMI-8226 leukemia = settings: 10 µM unless noted
OVCAR-8 ovarian = settings: 10 µM unless noted
OVCAR-5 ovarian = settings: 10 µM unless noted
OVCAR-4 ovarian = settings: 10 µM
SK-OV-3 ovarian = settings: 10 µM unless noted
IGROV1 ovarian = settings: 10 µM unless noted
OVCAR-3 ovarian = settings: 10 µM unless noted
HS 578T breast = settings: 10 µM unless noted
NCI/ADR-RES ovarian = settings: 10 µM unless noted
CCRF-CEM leukemia = settings: 10 µM unless noted

| Compound | growth (SK-MEL-2 melanoma) | growth (EKVX NSCLC) | growth (SN12C renal) | growth (UO-31 renal) | growth (TK-10 renal) | growth (ACHN renal) | growth (CAKI-1 renal) | growth (A498 renal) | growth (MOLT-4 leukemia) | growth (SR leukemia) | growth (RPMI-8226 leukemia) | growth (OVCAR-8 ovarian) | growth (OVCAR-5 ovarian) | growth (OVCAR-4 ovarian) [%] | growth (SK-OV-3 ovarian) | growth (IGROV1 ovarian) | growth (OVCAR-3 ovarian) | growth (HS 578T breast) | growth (NCI/ADR-RES ovarian) | growth (CCRF-CEM leukemia) |
| --- | --- | --- | --- | --- | --- | --- | --- | --- | --- | --- | --- | --- | --- | --- | --- | --- | --- | --- | --- | --- |
| CC1(C(=O)O)CCC(N)(C(=O)O)C1(C)C (centres undefined) | 110% | 112% | 107% | 86.5% | 101% | 116% | 114% | 87.7% | 100% | 105% | 91.9% | 111% | 115% | 104 | 97% | 108% | 102% | 127% | 118% |  |
| Cc1cc(C)c(O)c(CNCCCCCCNCc2cc(C)cc(C)c2O)c1 | -61.8% (active) | 47.9% | 29.8% | -60.3% (active) | -28% (active) | -42.3% (active) | 26.2% | 21.4% | -28.1% (active) | -48.3% (active) | -20.8% (active) | -12.4% (active) | 13.9% | 46.1 | 84.9% | 36.4% | 22% | -44.9% (active) | 8.8% (active) |  |
| c1ccc(-c2n[nH]c(-c3ccccn3)n2)nc1 | 108% | 98.5% | 111% | 93.8% | 116% | 107% | 81.1% | 224% |  | 127% | 104% | 107% | 100% | 103 | 108% | 116% | 144% | 139% | 90.4% | 103% |
| O=C(OCc1ccc2c(Cl)cc(Cl)c(O)c2n1)N1CCN(C(=O)c2cc3cc(F)ccc3[nH]2)CC1 | 22.9% | 94.5% | 30.1% | 33.4% | 63.7% | 26.7% | 14.8% | -13.1% (active) | 17.3% | 16.7% | 21.4% | 7.64% (active) | 40.7% | 40 | 19.3% | 11.2% | -44.1% (active) | 12.5% | 2.35% (active) |  |
| O=c1cc(-c2ccccc2)oc2cc(OCc3cn(Cc4ccc(F)cc4)nn3)cc(O)c12 | -39.8% [100 µM] (active) | 60.1% [100 µM] | 58.1% [100 µM] | 67% [100 µM] | 0.593% [100 µM] (active) | 5.21% [100 µM] (active) | 58.7% [100 µM] | 63.1% [100 µM] |  | 96.8% [100 µM] | 93.7% [100 µM] | 20.4% [100 µM] | 83.7% [100 µM] |  | 20.6% [100 µM] | 31.2% [100 µM] | 61.7% [100 µM] | 9.08% [100 µM] (active) | 43.2% [100 µM] | 109% [100 µM] |
| C=C1C(=O)O[C@H]2[C@H]1CC/C(COC(=O)NCc1ccc(Cn3c(=O)sn(-c4ccc(Cl)cc4)c3=O)cc1)=C\CC[C@@]1(C)O[C@@H]21 | 88.2% | 99.6% | 70.4% | 57.7% | 45% | 65.5% | 61% | 107% |  | 72.3% | 4.32% (active) | 84% | 93.2% | 54.2 | 107% | 54.4% |  | 106% | 102% | 0.529% (active) |
| Nc1nc(SCc2cccc([N+](=O)[O-])c2)c2[nH]cnc2n1 | 96% | 90.9% | 94.9% | 64.7% | 90.4% | 99.6% | 84% | 82.1% |  | 95.6% | 91.8% | 96.5% | 101% | 99.3 | 109% | 89.2% |  | 99.9% | 97.6% | 95% |
| Cc1ccccc1OC(=O)c1cccc(Cl)c1 | 103% | 99.2% | 110% | 80.2% | 108% | 107% | 109% | 90.5% |  | 97.3% | 98.8% | 112% | 104% | 112 | 137% | 104% | 109% |  | 108% | 98% |
| O=S(=O)(/N=c1/n(-c2ccccc2)nc2n1CCN2C1=NCCN1)c1ccc(-c2ccccc2)cc1 | 115% | 95.9% | 93.6% | 84.4% | 108% | 101% | 92% | 82.9% |  | 67.4% | 96.8% | 103% | 96.6% |  | 100% | 95.4% | 101% | 93.4% | 104% | 94.7% |
| O=C(O)c1cn(C2CC2)c2cc(N3CCN(Cc4cc(Cl)ccc4O)CC3)c(F)cc2c1=O | 88% | 65.1% | 65.3% | 40.7% | 81% | 44.3% | 46.7% | 94% |  | 0.849% (active) | 41.8% | 58.2% | 89.4% | 72.3 | 71% | 44.8% | 81.2% | 74.1% | 72.7% | 45.9% |
| Cn1cc(-c2noc(-c3cn(C)c4ncccc34)n2)c2cc(Cl)ccc21 | 97.3% | 89.3% | 92.1% | 78.9% | 89.5% | 89.3% | 86.6% | 82.7% | 96.1% | 82.2% | 96.6% | 96% | 79.7% | 98.3 | 89% | 99.8% | 109% | 111% | 89.8% |  |
| CC(C)(C)c1cc(C(=O)Nc2ccc(C(=O)NCCN)cc2)cc(C(C)(C)C)c1 | 60.3% | 71.2% | 12.8% | 69.5% | 90.9% | 44.4% | 71.7% | 13.1% |  | -40.4% (active) | 15.6% | 72.2% | 49.3% |  |  | 52.9% | 54.6% | 81.7% | 92.4% | 3.44% (active) |
| Cc1cccc([N+](=O)[O-])c1I | 112% | 95.4% | 107% | 85.1% | 113% | 105% | 100% | 93% |  | 128% | 99.6% | 98.2% | 98.9% | 110 | 115% |  | 118% | 113% | 109% | 87.2% |
| CC(C)C1=NOC(=O)C1=Cc1cn(-c2ccco2)nc1-c1ccccc1 | 113% | 99.6% | 87.4% | 71.5% | 110% | 92.3% | 73.8% | 98.6% | 20.7% | -2.02% (active) | 6.57% (active) | 80.5% | 114% | 94.6 | 102% | 90.2% | 90.6% | 96.1% | 98% |  |
| O=C1Cc2c(sc3c(F)cccc23)C(c2ccccc2[N+](=O)[O-])N1 (centres undefined) | 126% | 85.2% | 99.1% | 69.6% | 142% | 101% | 75.1% | 115% |  | 99.4% | 95.4% | 107% | 108% | 93 | 93.1% | 63.5% | 97.9% |  | 106% | 110% |
| O=C(N/N=C1\c2ccccc2-c2cccc(C(=O)O)c21)c1ccc(O)cc1 | 102% | 97.2% | 91.1% | 80.4% | 98.1% | 99.5% | 86.9% | 73.1% |  | 110% | 94.2% | 97.4% | 102% |  | 101% | 97.6% | 96.6% | 82% | 99.8% | 89.9% |
